Our source for the Potency, activity, negative = inhibition and activity change, negative = inhibition values is PubChem BioAssay (Tox21).

Unmarked numbers belong to inactive results. Inconclusive results are not listed. A call without a number means that no potency is given here. Activity calls are given as the source filed them. Calls follow the shape of the full dose curve.
Potency is read from the fitted curve at half-maximal effect.

Acetylcholinesterase (Homo sapiens), sequence (P22303 whole entry, looked up): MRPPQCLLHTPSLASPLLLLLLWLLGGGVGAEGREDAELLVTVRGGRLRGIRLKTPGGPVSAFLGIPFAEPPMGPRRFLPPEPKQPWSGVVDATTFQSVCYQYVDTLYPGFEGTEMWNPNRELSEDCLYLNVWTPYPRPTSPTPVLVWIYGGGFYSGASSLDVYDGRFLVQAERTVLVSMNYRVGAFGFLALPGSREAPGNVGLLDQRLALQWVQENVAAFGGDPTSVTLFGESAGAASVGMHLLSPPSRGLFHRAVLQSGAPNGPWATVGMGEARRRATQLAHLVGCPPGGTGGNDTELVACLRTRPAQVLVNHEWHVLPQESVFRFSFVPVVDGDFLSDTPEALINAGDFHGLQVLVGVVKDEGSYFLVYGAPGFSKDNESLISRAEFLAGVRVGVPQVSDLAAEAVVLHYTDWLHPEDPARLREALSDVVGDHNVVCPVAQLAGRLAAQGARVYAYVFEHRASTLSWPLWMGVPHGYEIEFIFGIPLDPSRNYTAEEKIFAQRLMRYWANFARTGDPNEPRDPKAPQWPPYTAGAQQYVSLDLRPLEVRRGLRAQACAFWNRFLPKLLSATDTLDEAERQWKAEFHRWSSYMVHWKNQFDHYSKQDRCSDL

One assay addresses Acetylcholinesterase (Homo sapiens) (UniProt P22303). Briefly: Acetylcholinesterase (AChE) small molecule antagonists: colormetric cell-based qHTS assay (AID 1347395). Also: nearly all actives have a fitted effect of over 30% in size. Conditions: SH-SY5Y cells AChE activity, colorimetric (Ellman); series mostly up to 115 µM. In a few lines:
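Quantitative HTS in attached SH-SY5Y cells: 30 min compound exposure, then 90 min with acetylthiocholine and DTNB at 37 C; colour from thiocholine reports AChE activity.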
(In general: Quantitative high-throughput screening tests each substance at several concentrations.)
For the compound `CN1CCN(c2c(F)cc3c(=O)c(C(=O)O)cn(CCF)c3c2F)CC1`, the Potency result is “inactive”.

On to `O=C(O)CC(=O)C(=O)O`, for which the Potency entry was “inactive”.

With `O=C(Nc1ccc(Cl)cc1)Nc1ccc(Cl)c(Cl)c1`, the Potency entry is “inactive”.

`F[B-](F)(F)F`: the Potency result is “inactive”.

For `O=C(Nc1ccccc1)OCC(CN1CCCCC1)OC(=O)Nc1ccccc1` (stereo not given), the Potency entry was “inactive”.

Regarding `CC(=O)OCc1ccc2c(c1)OCO2`, the Potency result was “inactive”.

Consider `Nc1ccc(N)c2c1C(=O)c1ccccc1C2=O`, for which the Potency result was “inactive”.

Regarding `O=[N+]([O-])c1cccc(C(F)(F)F)c1`, the Potency entry was “inactive”.

Consider `CCCCCCCCCCn1cc[n+](CCCCCCCCCC)c1C`, for which the Potency is 79.8 µM (active).

For the compound `C=CC(=O)OCCCCCCCCCC`, the Potency entry was “inactive”.

With `C=CC(=O)OCC(CO)(COC(=O)C=C)COC(=O)C=C`, the Potency entry is “inactive”.

As to `CCCCC(CC)COC(=O)/C=C\C(=O)OCC(CC)CCCC` (stereo not given), the Potency entry was “inactive”.

As for `CCOCOCC`, the Potency entry was “inactive”.

As for `OC(Cn1cncn1)(Cn1cncn1)c1ccc(F)cc1F`, the Potency result is “inactive”.

As to `O=Nc1ccc(O)cc1`, the Potency entry is “inactive”.

In the case of `CCCCCCCCS`, the Potency entry is “inactive”.

Regarding `C[C@H]1[C@H](NC(=O)/C(=N/OC(C)(C)C(=O)O)c2csc(N)n2)C(=O)N1S(=O)(=O)O` (stereo in doubt), the Potency entry is “inactive”.

With `CCCCCCCCSCCO`, the Potency entry is “inactive”.

Consider `CCCCCCCCO`, for which the Potency entry was “inactive”.

`CCCN(CCC)S(=O)(=O)c1ccc(C(=O)O)cc1`: the Potency entry is “inactive”.

With `C[C@@H]1[C@H](O)[C@@H](C)/C=C/C=C\C=C\C=C\C=C\C=C\C=C\[C@H](O[C@@H]2O[C@H](C)[C@@H](O)[C@H](N)[C@@H]2O)C[C@@H]2O[C@](O)(C[C@@H](O)C[C@@H](O)[C@H](O)CC[C@@H](O)C[C@@H](O)CC(=O)O[C@H]1C)C[C@H](O)[C@H]2C(=O)O` (stereo in doubt), the Potency result was “inactive”.

Turning to `O=C(c1ccc(O)cc1)c1ccc(O)cc1O`, the Potency result is “inactive”.

Regarding `CCCCCCCCCCCCCCCC[N+](C)(C)CC`, the Potency entry was “inactive”.

Turning to `C[C@]12CC[C@@H]3c4ccc(O)cc4CC[C@H]3[C@@H]1CC[C@@H]2OC(=O)CCC1CCCC1`, the Potency entry was “inactive”.

Consider `[Cl][Sc]([Cl])[Cl]`, for which the Potency result is “inactive”.

In the case of `NC(N)=Nc1nc(CSCC/C(N)=N/S(N)(=O)=O)cs1`, the Potency entry was “inactive”.

Regarding `CC(C=O)Cc1ccc(C(C)(C)C)cc1` (stereo not given), the Potency result was “inactive”.

`N#CCc1ccc(Cl)cc1Cl`: the Potency result was “inactive”.

Consider `CCOC(=O)c1ccc(OCCN2C[C@H](O)[C@@H](O)[C@H](O)[C@H]2CO)cc1`, for which the Potency result was “inactive”.

Take `COc1ccc(C2CNC(=O)C2)cc1OC1CCCC1` (stereo not given): the Potency entry was “inactive”.

`Cc1ccc(O)c(-n2nc3ccccc3n2)c1`: the Potency entry was “inactive”.

In the case of `COc1ccc(Cc2cnc(N)nc2N)cc1OC`, the Potency entry was “inactive”.

As for `CC(C)CNCC(C)C`, the Potency result was “inactive”.

Take `COc1nccnc1NS(=O)(=O)c1ccc(N)cc1`: the Potency entry was “inactive”.

As to `CCCOCCC`, the Potency entry was “inactive”.

As to `COC[C@H](c1ccc(C(F)(F)F)cc1)N1CCN(C2(C)CCN(C(=O)c3c(C)ncnc3C)CC2)C[C@H]1C`, the Potency entry was “inactive”.

`CC(C)(C)CC(=O)OCC(=O)[C@@]1(O)CC[C@H]2[C@@H]3CCC4=CC(=O)C=C[C@]4(C)[C@H]3[C@@H](O)C[C@@]21C`: the Potency result is “inactive”.

For the compound `CCCCCOC(=O)COc1cc(N2C(=O)C3=C(CCCC3)C2=O)c(F)cc1Cl`, the Potency entry was “inactive”.

In the case of `CCCCC(CC)COC(=O)c1ccc(O)cc1` (stereo not given), the Potency result is “inactive”.

For the compound `C[C@@H]1CC[C@@]2(OC1)O[C@H]1C[C@H]3[C@@H]4CC[C@H]5C[C@@H](O)CC[C@]5(C)[C@H]4CC(=O)[C@]3(C)[C@H]1[C@@H]2C`, the activity, negative = inhibition was -3.52% [at 10.5 µM].

The target is the same in a further assay. Briefly: Acetylcholinesterase (AChE) small molecule antagonists: enzyme-based qHTS assay (AID 1347397). Also: nearly all actives have a fitted effect of over 55% in size. The following applies: Potency: AChE enzyme activity inhibition; outcome: AChE enzyme activity inhibition; series mostly up to 115 µM. A digest of the protocol:
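Recombinant human AChE (50 mU/mL) preincubated with compound 30 min at room temperature; acetylthiocholine plus DTNB then added, and thiocholine formation read colorimetrically after 10 min at room temperature. DMSO served as vehicle control.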
With `CN1CCN(c2c(F)cc3c(=O)c(C(=O)O)cn(CCF)c3c2F)CC1`, the Potency entry was “inactive”.

`O=C(O)CC(=O)C(=O)O`: the Potency entry is “inactive”.

`O=C(Nc1ccc(Cl)cc1)Nc1ccc(Cl)c(Cl)c1`: the Potency result is “inactive”.

Regarding `F[B-](F)(F)F`, the Potency result is “inactive”.

Consider `O=C(Nc1ccccc1)OCC(CN1CCCCC1)OC(=O)Nc1ccccc1` (stereo not given), for which the Potency entry is “inactive”.

Regarding `CC(=O)OCc1ccc2c(c1)OCO2`, the Potency result is “inactive”.

Turning to `Nc1ccc(N)c2c1C(=O)c1ccccc1C2=O`, the Potency entry was “inactive”.

For the compound `O=[N+]([O-])c1cccc(C(F)(F)F)c1`, the Potency result is “inactive”.

With `CCCCCCCCCCn1cc[n+](CCCCCCCCCC)c1C`, the Potency is 35.6 µM (active).

For the compound `C=CC(=O)OCCCCCCCCCC`, the Potency entry was “inactive”.

Consider `C=CC(=O)OCC(CO)(COC(=O)C=C)COC(=O)C=C`, for which the Potency entry was “inactive”.

Turning to `CCCCC(CC)COC(=O)/C=C\C(=O)OCC(CC)CCCC` (stereo not given), the Potency result is “inactive”.

Turning to `CCOCOCC`, the Potency entry was “inactive”.

In the case of `OC(Cn1cncn1)(Cn1cncn1)c1ccc(F)cc1F`, the Potency result was “inactive”.

Turning to `O=Nc1ccc(O)cc1`, the Potency entry was “inactive”.

As for `CCCCCCCCS`, the Potency entry was “inactive”.

Take `C[C@H]1[C@H](NC(=O)/C(=N/OC(C)(C)C(=O)O)c2csc(N)n2)C(=O)N1S(=O)(=O)O` (stereo in doubt): the Potency result was “inactive”.

As for `CCCCCCCCSCCO`, the Potency result is “inactive”.

As to `CCCCCCCCO`, the Potency result was “inactive”.

On to `CCCN(CCC)S(=O)(=O)c1ccc(C(=O)O)cc1`, for which the Potency entry is “inactive”.

As for `C[C@@H]1[C@H](O)[C@@H](C)/C=C/C=C\C=C\C=C\C=C\C=C\C=C\[C@H](O[C@@H]2O[C@H](C)[C@@H](O)[C@H](N)[C@@H]2O)C[C@@H]2O[C@](O)(C[C@@H](O)C[C@@H](O)[C@H](O)CC[C@@H](O)C[C@@H](O)CC(=O)O[C@H]1C)C[C@H](O)[C@H]2C(=O)O` (stereo in doubt), the Potency result was “inactive”.

Turning to `O=C(c1ccc(O)cc1)c1ccc(O)cc1O`, the Potency entry is “inactive”.

As for `CCCCCCCCCCCCCCCC[N+](C)(C)CC`, the Potency was 71.2 µM (active).

Turning to `C[C@]12CC[C@@H]3c4ccc(O)cc4CC[C@H]3[C@@H]1CC[C@@H]2OC(=O)CCC1CCCC1`, the Potency entry was “inactive”.

Turning to `[Cl][Sc]([Cl])[Cl]`, the Potency result was “inactive”.

Regarding `NC(N)=Nc1nc(CSCC/C(N)=N/S(N)(=O)=O)cs1`, the Potency result is “inactive”.

With `CC(C=O)Cc1ccc(C(C)(C)C)cc1` (stereo not given), the Potency entry was “inactive”.

For `N#CCc1ccc(Cl)cc1Cl`, the Potency entry was “inactive”.

As to `CCOC(=O)c1ccc(OCCN2C[C@H](O)[C@@H](O)[C@H](O)[C@H]2CO)cc1`, the Potency result was “inactive”.

Take `COc1ccc(C2CNC(=O)C2)cc1OC1CCCC1` (stereo not given): the Potency result was “inactive”.

Take `Cc1ccc(O)c(-n2nc3ccccc3n2)c1`: the Potency result was “inactive”.

As to `COc1ccc(Cc2cnc(N)nc2N)cc1OC`, the Potency result is “inactive”.

Regarding `CC(C)CNCC(C)C`, the Potency result is “inactive”.

Regarding `COc1nccnc1NS(=O)(=O)c1ccc(N)cc1`, the Potency result is “inactive”.

As for `CCCOCCC`, the Potency entry was “inactive”.

As to `COC[C@H](c1ccc(C(F)(F)F)cc1)N1CCN(C2(C)CCN(C(=O)c3c(C)ncnc3C)CC2)C[C@H]1C`, the Potency entry was “inactive”.

As to `CC(C)(C)CC(=O)OCC(=O)[C@@]1(O)CC[C@H]2[C@@H]3CCC4=CC(=O)C=C[C@]4(C)[C@H]3[C@@H](O)C[C@@]21C`, the Potency entry was “inactive”.

With `CCCCCOC(=O)COc1cc(N2C(=O)C3=C(CCCC3)C2=O)c(F)cc1Cl`, the Potency entry is “inactive”.

Take `CCCCC(CC)COC(=O)c1ccc(O)cc1` (stereo not given): the Potency result was “inactive”.

`C[C@@H]1CC[C@@]2(OC1)O[C@H]1C[C@H]3[C@@H]4CC[C@H]5C[C@@H](O)CC[C@]5(C)[C@H]4CC(=O)[C@]3(C)[C@H]1[C@@H]2C`: the activity change, negative = inhibition was -1.66% [at 10.5 µM].
